Measurements from PubChem BioAssay (Tox21).
Inconclusive results are not listed. Active and inactive are the calls of the source. Unless noted, calls come from the whole dose curve; as a rule, active = well fitted curve in the direction sought with a large enough effect in the repeat runs; inconclusive = weak or mixed curves; inactive = no such curve, though single readings can be large; an effect the other way counts as inactive or inconclusive.

Key:
[1] = qHTS assay to identify small molecule antagonists of the retinoid acid receptor (RAR) signaling pathway - cell viability counter screen (AID 1159551); note: nearly all actives have a fitted effect of over 35% in size
Procedure, shortened: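 Viability of C3RL4 cells is quantified from ATP by luminescence after 6 h treatment at 37 C with compounds and 1 uM retinol.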

[2] = qHTS assay to identify small molecule antagonists of the retinoic acid receptor (RAR) signaling pathway (AID 1159552; note: nearly all actives have a fitted effect of over 50% in size; note: potency is the fitted concentration of half-maximal effect)
Procedure, shortened: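 Overnight-plated C3RL4 reporter cells get compound, then retinol to 1 uM final; plates sit 6 hr at 37 C, 5% CO2. A luciferase reagent is added and light output recorded after 30 min at room temperature.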

[3] = qHTS assay to identify small molecule agonists of the retinoic acid receptor (RAR) signaling pathway (AID 1159553); note: potency is the fitted concentration of half-maximal effect
Procedure, shortened: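 Compounds dissolved in DMSO were pinned onto C3RL4 cells seeded the previous day, and plates were held 6 hr at 37 C. RARE-driven luciferase output was then read by luminescence.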

[4] = qHTS assay to identify small molecule antagonists of the estrogen related receptor (ERR) signaling pathway - cell viability counter screen (AID 1224818); note: series mostly up to about 46 µM
Procedure, shortened: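 Cytotoxicity check run alongside the ERR antagonist screen: cells exposed to test compounds 17.5 h at 37 C, viability taken as CellTiter-Fluor fluorescence intensity.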

[5] = qHTS assay to identify small molecule antagonists of the estrogen related receptor signaling pathway with the pleiotropic PPARgamma coactivator (PGC) cell viability counter screen (AID 1224822; note: series mostly up to about 46 µM)
Procedure, shortened: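 Viable cell signal (CellTiter-Fluor, 30 min, 37 C/5% CO2) was measured in PGC/ERR cells after a 17.5 h compound incubation.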

[6] = qHTS assay to identify small molecule antagonists of the estrogen related receptor (ERR) signaling pathway from Tox21 library - cell viability counter screen (AID 1224834); note: nearly all actives have a fitted effect of over 30% in size
Procedure, shortened: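 In this quantitative HTS format, ERR cells receive compounds in DMSO and are incubated for 17.5 h at 37 C. Live-cell protease activity is then detected with CellTiter-Fluor.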

[7] = molecular target: Luciferin 4-monooxygenase (Photinus pyralis) (UniProt P08659); experiment: qHTS assay to identify small molecule inhibitors of firefly luciferase (AID 1224835); note: nearly all actives have a fitted effect of over 25% in size; note: potency is the fitted concentration of half-maximal effect
Sequence of Luciferin 4-monooxygenase (Photinus pyralis) (P08659 whole entry, looked up): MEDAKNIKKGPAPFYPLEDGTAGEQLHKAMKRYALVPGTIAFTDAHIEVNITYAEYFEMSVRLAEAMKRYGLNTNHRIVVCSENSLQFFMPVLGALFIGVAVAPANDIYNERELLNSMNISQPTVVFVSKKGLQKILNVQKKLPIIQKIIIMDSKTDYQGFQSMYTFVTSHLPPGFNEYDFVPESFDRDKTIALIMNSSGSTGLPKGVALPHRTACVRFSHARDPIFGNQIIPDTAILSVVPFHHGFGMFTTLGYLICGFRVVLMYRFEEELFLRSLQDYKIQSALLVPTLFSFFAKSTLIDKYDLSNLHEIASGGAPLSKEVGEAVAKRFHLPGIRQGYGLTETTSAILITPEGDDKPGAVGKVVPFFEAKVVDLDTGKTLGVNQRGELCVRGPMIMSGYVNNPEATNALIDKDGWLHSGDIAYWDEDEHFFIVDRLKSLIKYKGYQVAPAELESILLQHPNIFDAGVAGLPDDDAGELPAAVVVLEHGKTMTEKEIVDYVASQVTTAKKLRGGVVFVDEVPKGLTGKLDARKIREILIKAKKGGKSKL
Procedure, shortened: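 Inhibition of purified Photinus luciferase is measured by luminescence. Substrate levels (D-luciferin, ATP) sit at their KM values. Each compound is tested in a concentration series.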

[8] = qHTS assay to identify small molecule agonists of the constitutive androstane receptor (CAR) signaling pathway - cell viability counter screen (AID 1224836); note: series mostly up to about 92 µM; nearly all actives have a fitted effect of over 45% in size
Procedure, shortened: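 Fluorescence from CellTiter-Fluor indicates live cells after 23 h exposure. The human hepatoma line expresses hCAR and a CYP2B6-2.2kb reporter. Incubation medium contains 0.75 uM PK11195 (final).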

[9] = qHTS assay to identify small molecule antagonists of the constitutive androstane receptor (CAR) signaling pathway - cell viability counter screen (AID 1224837); note: series mostly up to about 92 µM; nearly all actives have a fitted effect of over 45% in size
Procedure, shortened: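 In quantitative HTS format, compounds at 15 concentrations were applied to HepG2 cells double-transfected with hCAR and CYP2B6-2.2kb under 50 nM CITCO stimulation; live-cell protease activity was read after 23 hr via CellTiter-Fluor.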

[10] = molecular target: Nuclear receptor subfamily 1 group I member 3 (Homo sapiens) (UniProt Q14994); experiment: qHTS assay to identify small molecule antagonists of the constitutive androstane receptor (CAR) signaling pathway (AID 1224838); note: nearly all actives have a fitted effect of over 40% in size; note: potency is the fitted concentration of half-maximal effect
Sequence of Nuclear receptor subfamily 1 group I member 3 (Homo sapiens) (Q14994 whole entry, looked up): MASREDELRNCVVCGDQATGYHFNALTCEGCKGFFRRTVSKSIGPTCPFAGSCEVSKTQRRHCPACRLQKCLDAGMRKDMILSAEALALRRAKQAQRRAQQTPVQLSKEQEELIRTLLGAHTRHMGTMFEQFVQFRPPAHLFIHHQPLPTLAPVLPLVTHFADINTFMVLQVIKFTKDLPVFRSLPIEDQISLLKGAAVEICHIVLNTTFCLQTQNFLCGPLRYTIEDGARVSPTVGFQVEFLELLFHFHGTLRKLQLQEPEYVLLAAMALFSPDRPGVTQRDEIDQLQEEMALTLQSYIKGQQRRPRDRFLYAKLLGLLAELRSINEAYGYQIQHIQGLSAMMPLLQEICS
Procedure, shortened: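 CITCO-stimulated (50 nM final) HepG2 cells stably transfected with hCAR and CYP2B6-2.2kb luciferase were exposed to compounds at 15 concentrations for 24 h at 37 C/5% CO2. A luciferase reagent was added and luminescence recorded after 30 min.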

[11] = molecular target: Nuclear receptor subfamily 1 group I member 3 (Homo sapiens) (UniProt Q14994); experiment: qHTS assay to identify small molecule agonists of the constitutive androstane receptor (CAR) signaling pathway (AID 1224839); note: nearly all actives have a fitted effect of over 15% in size; note: potency is the fitted concentration of half-maximal effect
Procedure, shortened: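 Stable hCAR/CYP2B6-2.2kb HepG2 line in DMEM with 10% FBS; compounds (15 concentrations) and 0.75 uM PK11195 final, 24 h at 37 C/5% CO2, then ONE-Glo luminescence after 30 min.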

[12] = qHTS assay to identify small molecule antagonists of the estrogen related receptor signaling pathway with the pleiotropic PPARgamma coactivator (PGC) from Tox21 10K library - cell viability counter screen (AID 1224840; active = well fitted cell-killing curve with a large enough effect in the repeat runs, not every such curve was filed as active; note: nearly all actives have a fitted effect of over 40% in size)
Procedure, shortened: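 Viability counter screen, PGC/ERR cells: 17.5 h compound exposure at 37 C, CellTiter-Fluor fluorescence endpoint.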

[13] = qHTS assay to identify small molecule antagonists of the estrogen related receptor signaling pathway with the pleiotropic PPARgamma coactivator (PGC) from Tox21 10K library (AID 1224841; call rule not given here; note: actives are mostly falling curves and most rising ones were filed inactive; nearly all actives have a fitted effect of over 50% in size; note: potency is the fitted concentration of half-maximal effect)
Procedure, shortened: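 In the PGC/ERR line, DMSO solutions of test chemicals are pin-delivered to 2,000 cells/well six hours after dispensing. Following eighteen hours' incubation, One-Glo reagent is added and luminescence recorded.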

[14] = qHTS assay to identify small molecule agonists of the estrogen related receptor signaling pathway with the pleiotropic PPARgamma coactivator (PGC) from Tox21 10K library (AID 1224842); note: nearly all actives have a fitted effect of over 15% in size; note: potency is the fitted concentration of half-maximal effect
Procedure, shortened: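 Luminescence from One-Glo (30 min, room temperature) measured after PGC/ERR cells had 18 h at 37 C with pinned compound (23 nL in DMSO). Cells had been seeded at 2,000 per well and pre-incubated 6 h.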

[15] = qHTS assay to identify small molecule agonists of the RXR signaling pathway - cell viability counter screen (AID 1159529);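 note: HEK 293T cells carrying an RXR-alpha UAS beta-lactamase reporter; series mostly up to about 77 µM; nearly all actives have a fitted effect of over 50% in size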
Procedure, shortened: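 Tox21 10K compounds were tested for cytotoxicity against GeneBLAzer RXR-alpha HEK 293T cells grown in 2% charcoal-stripped FBS. Exposure lasted 16 hr at 37 C, 5% CO2; viability read by CellTiter-Glo luminescence.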

Measured: Potency

NC(=O)c1ncn([C@@H]2O[C@H](CO)[C@@H](O)[C@H]2O)c1O
not listed: [13] | [14] | [15]
inactive: all other assays above

CC(C)c1ccc2oc3nc(N)c(C(=O)O)cc3c(=O)c2c1
active: [3] 2.11 µM | [7] 0.275 µM | [11] 0.841 µM | [14] 1.33 µM
not listed: [1] | [4] | [5] | [15]
inactive: all other assays above

CCCCCCCCCCCCCCC
not listed: [4] | [5] | [8] | [15]
inactive: all other assays above

OC/C=C/c1ccccc1
inactive: [1] | [6] | [7] | [8] | [9] | [12]

O=[N+]([O-])c1ccc(CCO)cc1
inactive: [1] | [6] | [7] | [9] | [10] | [11] | [12]

CC/C=C\C#N
inactive: [1] | [6] | [7] | [8] | [9] | [10] | [11] | [12]

C#CC(C)(O)CC(C)C (stereo not drawn)
not listed: [1] | [4] | [5]
inactive: all other assays above

CCCCCN(CCCCC)C(=O)C(CCC(=O)O)NC(=O)c1ccc(Cl)c(Cl)c1 (stereo not drawn)
not listed: [1] | [13] | [14] | [15]
inactive: all other assays above

O=C(O)C(O)[C@H](O)[C@@H](O)[C@H](O)[C@H](O)CO (stereo partly drawn)
not listed: [4] | [5] | [13] | [15]
inactive: all other assays above

Oc1cc(O)c2c(c1)O[C@H](c1ccc(O)c(O)c1)[C@H](O)C2
inactive: [1] | [2] | [3] | [6] | [7] | [9] | [12]

CCCC(C)C(=O)O (stereo not drawn)
active: [13] 52.3 µM
not listed: [4] | [5] | [8] | [15]
inactive: all other assays above

CC1=CCC2C(C1)C2(C)C (stereo not drawn)
inactive: [15] | [6] | [7] | [8] | [9] | [10] | [11] | [12]

NCCNC(=O)c1ccc(Cl)cn1
inactive: [15] | [6] | [7] | [8] | [9] | [12] | [13] | [14]

CC1(C)SC(C)(C)SC(C)(C)S1
inactive: [15] | [6] | [7] | [8] | [9] | [12] | [13] | [14]

CC12CCC(CC1=O)C2(C)C (stereo not drawn)
not listed: [1] | [4] | [5]
inactive: all other assays above

Cc1ncc(CSSCc2cnc(C)c(O)c2CO)c(CO)c1O
inactive: [15] | [6] | [7] | [8] | [9] | [12] | [13] | [14]

COc1ccc2cc(C=O)ccc2c1
active: [7] 34.7 µM
not listed: [4] | [5] | [15]
inactive: all other assays above

Cc1c(C)n(CCN(C)C)c2ccc(C(=O)OCCN(C)C)cc12
inactive: [1] | [2] | [3] | [6] | [7] | [11] | [14]
active: [10] 29.8 µM

CNC(=O)c1c(I)c(NC(=O)CCCCC(=O)Nc2c(I)c(C(=O)O)c(I)c(C(=O)NC)c2I)c(I)c(C(=O)O)c1I
not listed: [4] | [5] | [8] | [15]
inactive: all other assays above

CCCc1ccccc1O
inactive: [15] | [6] | [7] | [8] | [9] | [10] | [11] | [12]

C=CC(=O)OCCCCCC
inactive: [1] | [6] | [7] | [8] | [9] | [12]

CCC(=O)/C=C/c1ccc(OC)cc1
active: [3] 61.1 µM | [7] 35.6 µM | [11] 54.5 µM
not listed: [1] | [4] | [5]
inactive: all other assays above

CCCCCCOC(=O)c1ccccc1O
active: [7] 17.8 µM
not listed: [4] | [5] | [15]
inactive: all other assays above

Oc1ccc2c(c1)OC[C@@H](N1CCC(O)(c3ccc(F)cc3)CC1)[C@H]2O
active: [3] 0.531 µM | [7] 1.55 µM | [11] 3.76 µM | [14] 4.73 µM
not listed: [1] | [4] | [5] | [15]
inactive: all other assays above

CC(C)c1cccc(O)c1
not listed: [2] | [3] | [4] | [5] | [7] | [15]
inactive: all other assays above

O=S(=O)(c1cccc2cnccc12)N1CCCNCC1
inactive: [3] | [6] | [7] | [11] | [12] | [14]
active: [2] 29.8 µM | [10] 13.3 µM | [13] 23.7 µM

CC(C)[C@H](N)C(=O)OCCOCn1cnc2c(=O)[nH]c(N)nc21
inactive: [1] | [6] | [7] | [8] | [9] | [12]

COc1ccc(NC(C)=O)cc1
inactive: [2] | [3] | [6] | [7] | [8] | [9] | [12]

NS(=O)(=O)c1cc2c(cc1Cl)NC(CSCc1ccccc1)=NS2(=O)=O
inactive: [1] | [6] | [7] | [8] | [9] | [10] | [11] | [12]

CCO[Si](C)(OCC)OCC
not listed: [4] | [5] | [15]
inactive: all other assays above

CC(=O)NC(Cc1ccccc1)C(=O)O (stereo not drawn)
not listed: [1] | [4] | [5] | [13] | [14]
inactive: all other assays above

CCOC(=O)Cn1c(=O)sc2cccc(Cl)c21
active: [11] 54.5 µM
not listed: [1] | [4] | [5]
inactive: all other assays above

CCN1CCCC1CNC(=O)c1cc(S(N)(=O)=O)ccc1OC (stereo not drawn)
not listed: [13] | [14] | [15]
inactive: all other assays above

CCCCCCCCN(C)CCCCCCCC
not listed: [1] | [4] | [5]
inactive: all other assays above
